Assay results as given in PubChem BioAssay AID1159580 (chemical genetic matrix, 2015).
Several values for one entry are separate records, joined by “and”; a condition that tells them apart may be missing. Equal entries are not always repeated. The whole screen tested about 5,500 compounds, of which about 2,000 (36%) were called active. Not shown: some 18% with an inconclusive outcome. No stated cut-off is given here; in the data, active means normalized growth mostly below about 0.91 (no sharp cut-off); inconclusive means no clear call, values can overlap the other calls; inactive means mostly above about 0.92. The list shows a part of the results.

Experiment: chemical genetic growth profiling, strain panel (AID 1159580);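 further: tested at 20 µM; growth read once vehicle control cultures reached saturation at 30 °C; 1 = growth at the plate median or of vehicle wells; lower values mean less growth of the strain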
Conditions: growth OD

Measured: normalized growth

CN=C(NC#N)NCCSCc1nc[nH]c1C
inactive: S. cerevisiae deletion strains, locus YJR075W, strain HOC1, hits give low values 1.01 | S. cerevisiae deletion strains, locus YKL009W, strain mrt4, hits give low values 1.03 | S. cerevisiae deletion strains, locus YKL068W, hits give low values 0.992 | S. cerevisiae deletion strains, locus YKL085W, strain MDH1 (second series), hits give low values 0.992 | S. cerevisiae deletion strains, locus YKL085W, strain MDH1, hits give low values 0.992 | S. cerevisiae deletion strains, locus YKL160W, strain elf1, hits give low values 0.986 | S. cerevisiae deletion strains, locus YKL190W, strain CNB1, hits give low values 1 | S. cerevisiae deletion strains, locus YKR001C, strain vps1, hits give low values 0.998 | S. cerevisiae deletion strains, locus YKR026C, strain gcn3, hits give low values 1 | S. cerevisiae deletion strains, locus YKR091W, strain srl3, hits give low values 1 | S. cerevisiae deletion strains, locus YLL001W, strain dnm1, hits give low values 1 | S. cerevisiae deletion strains, locus YLL026W, hits give low values 0.997 | S. cerevisiae deletion strains, locus YLL041C, strain sdh2, hits give low values 1 | S. cerevisiae deletion strains, locus YLR027C, strain aat2, hits give low values 1.01 | S. cerevisiae deletion strains, locus YLR039C, strain RIC1, hits give low values 1 | S. cerevisiae deletion strains, locus YLR058C, strain SHM2, hits give low values 0.989 | S. cerevisiae deletion strains, locus YLR102C, strain apc9, hits give low values 0.985 | S. cerevisiae deletion strains, locus YLR113W, strain HOG1, hits give low values 1.03 | S. cerevisiae deletion strains, locus YLR221C, strain rsa3, hits give low values 0.986 | S. cerevisiae deletion strains, locus YLR258W, strain gsy2, hits give low values 1.02 | S. cerevisiae deletion strains, locus YLR262C, strain YPT6 (second series), hits give low values 1.01 | S. cerevisiae deletion strains, locus YLR262C, strain YPT6, hits give low values 1.01 | S. cerevisiae deletion strains, locus YLR268W, strain sec22, hits give low values 0.955 | S. cerevisiae deletion strains, locus YLR320W, strain mms22, hits give low values 0.982 | S. cerevisiae deletion strains, locus YLR330W, strain CHS5, hits give low values 0.991 | S. cerevisiae deletion strains, locus YLR342W, strain FKS1 (second series), hits give low values 1.01 | S. cerevisiae deletion strains, locus YLR342W, strain FKS1, hits give low values 1 | S. cerevisiae deletion strains, locus YLR357W, strain rsc2, hits give low values 0.979 | S. cerevisiae deletion strains, locus YLR370C, strain arc18, hits give low values 1.01 | S. cerevisiae deletion strains, locus YLR371W, strain rom2, hits give low values 0.993 | S. cerevisiae deletion strains, locus YLR384C, strain iki3, hits give low values 0.998 | S. cerevisiae deletion strains, locus YLR418C, strain cdc73, hits give low values 1.03 | S. cerevisiae deletion strains, locus YML016C, strain PPZ1, hits give low values 0.997 | S. cerevisiae deletion strains, locus YML032C, strain rad52, hits give low values 0.986 | S. cerevisiae deletion strains, locus YML120C, strain ndi1, hits give low values 0.993 | S. cerevisiae deletion strains, locus YML124C, strain tub3, hits give low values 0.98 | S. cerevisiae deletion strains, locus YMR058W, strain fet3, hits give low values 1 | S. cerevisiae deletion strains, locus YMR078C, strain ctf18, hits give low values 0.986 | S. cerevisiae deletion strains, locus YMR125W, strain sto1, hits give low values 0.996 | S. cerevisiae deletion strains, locus YMR129W, hits give low values 1 | S. cerevisiae deletion strains, locus YMR205C, strain PFK2, hits give low values 0.994 | S. cerevisiae deletion strains, locus YMR223W, strain ubp8, hits give low values 1.02 | S. cerevisiae deletion strains, locus YMR231W, strain pep5, hits give low values 0.999 | S. cerevisiae deletion strains, locus YMR263W, strain SAP30, hits give low values 0.998 | S. cerevisiae deletion strains, locus YMR307W, strain GAS1, hits give low values 1 | S. cerevisiae deletion strains, locus YNL067W, strain RPL9B, hits give low values 1 | S. cerevisiae deletion strains, locus YNL071W, strain lat1, hits give low values 1.01 | S. cerevisiae deletion strains, locus YNL128W, strain TEP1, hits give low values 0.991 | S. cerevisiae deletion strains, locus YNL153C, strain GIM3, hits give low values 0.994 and 1.05 | S. cerevisiae deletion strains, locus YNL175C, strain NOP13, hits give low values 1 | S. cerevisiae deletion strains, locus YNL183C, strain NPR1, hits give low values 1 | S. cerevisiae deletion strains, locus YNL197C, strain WHI3, hits give low values 1.02 | S. cerevisiae deletion strains, locus YNL209W, strain ssb2, hits give low values 1 | S. cerevisiae deletion strains, locus YNL224C, strain SQS1, hits give low values 0.993 | S. cerevisiae deletion strains, locus YNL233W, strain BNI4, hits give low values 0.988 | S. cerevisiae deletion strains, locus YNL248C, strain rpa49, hits give low values 0.996 | S. cerevisiae deletion strains, locus YNL250W, strain rad50, hits give low values 0.953 | S. cerevisiae deletion strains, locus YNL271C, strain bni1, hits give low values 0.965 | S. cerevisiae deletion strains, locus YNL298W, strain CLA4, hits give low values 0.971 | S. cerevisiae deletion strains, locus YNL307C, strain MCK1, hits give low values 0.996 | S. cerevisiae deletion strains, locus YNL322C, strain KRE1 (second series), hits give low values 0.989 | S. cerevisiae deletion strains, locus YNL322C, strain KRE1, hits give low values 1 | S. cerevisiae deletion strains, locus YNR049C, strain mso1, hits give low values 1 | S. cerevisiae deletion strains, locus YNR052C, strain pop2, hits give low values 1 | S. cerevisiae deletion strains, locus YOL006C, strain TOP1, hits give low values 1.01 | S. cerevisiae deletion strains, locus YOL012C, strain htz1 0.875 | S. cerevisiae deletion strains, locus YOL147C, strain pex11, hits give low values 0.973 | S. cerevisiae deletion strains, locus YOR001W, strain rrp6, hits give low values 0.999 | S. cerevisiae deletion strains, locus YOR061W, strain CKA2, hits give low values 0.99 | S. cerevisiae deletion strains, locus YOR069W, strain VPS5, hits give low values 0.99 | S. cerevisiae deletion strains, locus YOR070C, strain gyp1, hits give low values 0.996 | S. cerevisiae deletion strains, locus YOR080W, strain dia2, hits give low values 1 | S. cerevisiae deletion strains, locus YOR083W, strain WHI5 (second series), hits give low values 1.04 | S. cerevisiae deletion strains, locus YOR083W, strain WHI5, hits give low values 0.981 | S. cerevisiae deletion strains, locus YOR106W, strain vam3, hits give low values 0.979 | S. cerevisiae deletion strains, locus YOR136W, strain idh2, hits give low values 0.994 | S. cerevisiae deletion strains, locus YOR144C, strain elg1, hits give low values 0.983 | S. cerevisiae deletion strains, locus YOR184W, strain ser1, hits give low values 0.993 | S. cerevisiae deletion strains, locus YOR231W, strain MKK1, hits give low values 1.03 | S. cerevisiae deletion strains, locus YOR265W, strain rbl2, hits give low values 0.999 | S. cerevisiae deletion strains, locus YOR270C, strain vph1, hits give low values 1.02 | S. cerevisiae deletion strains, locus YOR290C, strain snf2, hits give low values 0.972 | S. cerevisiae deletion strains, locus YOR316C, strain cot1, hits give low values 0.991 | S. cerevisiae deletion strains, locus YPL051W, strain arl3, hits give low values 0.991 | S. cerevisiae deletion strains, locus YPL055C, strain LGE1, hits give low values 1.05 | S. cerevisiae deletion strains, locus YPL078C, strain atp4, hits give low values 1.01 | S. cerevisiae deletion strains, locus YPL106C, strain sse1, hits give low values 0.972 | S. cerevisiae deletion strains, locus YPL240C, strain hsp82, hits give low values 1 | S. cerevisiae deletion strains, locus YPL241C, strain CIN2, hits give low values 0.995 and 1.01 | S. cerevisiae deletion strains, locus YPL256C, strain CLN2, hits give low values 1.06 | S. cerevisiae deletion strains, locus YPR119W, strain clb2, hits give low values 0.978 | S. cerevisiae deletion strains, locus YPR141C, strain kar3, hits give low values 0.97 | S. cerevisiae deletion strains, locus YPR163C, strain tif3, hits give low values 0.984 | S. cerevisiae deletion strains, locus YPR167C, strain met16, hits give low values 0.986 | S. cerevisiae deletion strains, strain wtn01, hits give low values 1.01 | S. cerevisiae strains, strain wild type, hits give low values 0.998
